Among the data in PubChem BioAssay (NCI) are growth inhibition values, retold here.

SMILES strings stand for the structures. The panel holds about 79,000 compounds, 15% with a hit somewhere; the sample as a whole holds those more often. Values without a mark were called inactive. The source made the active and inactive calls. Cut-off read from the data, not from the text of the source: active = growth inhibition above about 70%; inactive = the rest.

The nature of test [1]: NCI Yeast Anticancer Drug Screen. Data for the rad50 strain (AID 155).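 Note: 0% = growth of vehicle-only cultures of the same strain.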 The note with it: S. cerevisiae rad50 strain growth inhibition; at 50.0 µM; hits give high values. In outline: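 Inhibition values express reduced yeast growth in compound-treated cultures relative to vehicle-treated controls.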
The nature of test [2]: NCI Yeast Anticancer Drug Screen. Data for the mec2-1 strain (AID 157). The following applies: S. cerevisiae mec2-1 strain, at 50.0 µM, hits give high values. In outline: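 Yeast mec2-1 mutant treated with compound. Readout: growth inhibition vs vehicle controls.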
Test [3] can be described thus: NCI Yeast Anticancer Drug Screen. Data for the sgs1 mgt1 strain (AID 161).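 Note: 0% = growth of cultures given vehicle only.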 The following applies: S. cerevisiae sgs1 mgt1 strain, at 50.0 µM, hits give high values. In outline: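 Genetically altered yeast, compound exposure, growth inhibition relative to vehicle.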
A short description of test [4]: NCI Yeast Anticancer Drug Screen. Data for the cln2 rad14 strain (AID 165).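 Note: 0% = growth equal to vehicle treated cultures.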 The note with it: S. cerevisiae cln2 rad14 strain, at 50.0 µM, hits give high values. The method in brief:
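cln2 rad14 yeast strain; compound exposure; growth inhibition read vs vehicle controls.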

Test [5] can be described thus: NCI Yeast Anticancer Drug Screen. Data for the bub3 strain (AID 167). The following applies: S. cerevisiae bub3 mutant strain, at 50.0 µM, hits give high values. The method in brief: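 Steps: expose the mutant yeast strain to compound; grow alongside vehicle-treated cultures; measure growth; express inhibition against the vehicle cultures.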
Test [6] in a line: NCI Yeast Anticancer Drug Screen. Data for the mlh1 rad18 strain (AID 175). The note with it: S. cerevisiae mlh1 rad18 strain growth inhibition; at 50.0 µM; hits give high values. In outline:
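Yeast w/ defined DNA-repair lesions; compound exposure; growth vs vehicle controls → % inhibition.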

Take `O=C1C2C3(CCl)C1C23CCl` (stereo unspecified): the growth inhibition in test [1] is 23.9%; in test [2], 46.6%; in test [3], 37.6%; in test [4] it was 10.4%; in test [5], 18.2%; in test [6], 40.6%.
Regarding `OC(CNc1ccc(Cl)cc1)CN1CCOCC1` (stereo unspecified), the growth inhibition was 77.7% (active) in test [1]; 15.2% in test [2]; 14.9% in test [3]; -1.05% in test [4]; -3.7% in test [5]; 42% in test [6].
In the case of `Cc1ccc(N=NN(C)C)cc1NC(=O)NCC(=O)OC(C)(C)C`, the growth inhibition in test [1] is 4.7%; in test [2] it was 8.7%; in test [3], 4.95%; in test [4] it was -31.6%; in test [5] it was 7.25%; in test [6] it was 7.8%.
As to `Oc1ccc2ccccc2c1/C=N/N=C/c1c(O)ccc2ccccc12`, the growth inhibition in test [1] is 31.4%; in test [2], -14.6%; in test [3], 53.8%; in test [4], 20.9%; in test [5], 6.4%; in test [6] it was 3.8%.
For `CC(CS)CS`, the growth inhibition was 6.85% in test [1]; -0.5% in test [2]; 6.95% in test [3]; -8.75% in test [4]; -0.8% in test [5]; 37% in test [6].
`COC1(OC)C(N(C)C)=C(Cl)C(=O)/C1=C/C=O`: the growth inhibition in test [1] is 7.75%; in test [2], -10.7%; in test [3], -16.9%; in test [4], -6.65%; in test [5], 13.8%; in test [6], -16.4%.
Take `O=C(O)c1cc(-c2ccccc2Cl)nc2ccccc12`: the growth inhibition is 10.7% in test [1]; -6.55% in test [2]; -8.3% in test [3]; -10.7% in test [4]; 19.8% in test [5]; 0.45% in test [6].
Consider `Cn1c2ccccc2c(=S)c2c(O)cc3c(c21)C=CC(C)(C)O3`, for which the growth inhibition is 28.8% in test [1]; 6.3% in test [2]; -0.7% in test [3]; 22.9% in test [4]; 9.85% in test [5]; 21.6% in test [6].
In the case of `C[C@@]1(N2C(=O)OC(c3ccccc3)C2=O)C(=O)N2CCS[C@@]21c1ccccc1` (stereo partly specified), the growth inhibition is 4.2% in test [1]; 2.6% in test [2]; 11.8% in test [3]; 11.3% in test [4]; 5.85% in test [5]; 1.25% in test [6].
As for `COc1cc(O)c(C(=O)CC(C)=O)c(OC)c1`, the growth inhibition in test [1] is -14.9%; in test [2], -14.8%; in test [3], -3.7%; in test [4], -0.9%; in test [5], 10.9%; in test [6], -11.7%.
For the compound `CC(=O)OC1C(=O)OCC23CCC(C)=CC2OC2CC(OC(=O)/C=C/C=C/C(=O)OCCC1C)C3(C)C21CO1` (stereo unspecified), the growth inhibition in test [1] was -35.5%; in test [2], -4.45%; in test [3] it was -31.3%; in test [4], -4.4%; in test [5], -22.6%; in test [6] it was -19.6%.
`Cc1cn(C2CC(N(C)O)C(CO)O2)c(=O)[nH]c1=O` (stereo unspecified): the growth inhibition in test [1] was -16.8%; in test [2] it was -27%; in test [3] it was -8.15%; in test [4] it was -34.7%; in test [5] it was -12.3%; in test [6], -58.9%.
`CCCCCCC1(C)OCC(c2ccccc2)O1` (stereo unspecified): the growth inhibition in test [1] is -0.1%; in test [2] it was -33.5%; in test [3] it was 5.95%; in test [4], -11.7%; in test [5], 2.2%; in test [6], 9.65%.
As for `O=c1cc2c(n[nH]1)CCCC2`, the growth inhibition was 8.85% in test [1]; 4.55% in test [2]; 2.55% in test [3]; 16.9% in test [4]; -0.75% in test [5]; 11.4% in test [6].
Take `O=C(c1ccccc1)C(c1ccccc1)S(=O)(=O)N1CCCC1` (stereo unspecified): the growth inhibition is -4.65% in test [1]; 5.65% in test [2]; 21.6% in test [3]; -1.4% in test [4]; 12.7% in test [5]; 26.9% in test [6].
Turning to `CC(=O)[C@@H](C)C(=O)N1C(=O)OC[C@@]12[C@@H]1CC[C@@H](C1)C2(C)C`, the growth inhibition in test [1] was -13.8%; in test [2] it was -31.4%; in test [3] it was -25.9%; in test [4] it was -26.4%; in test [5], 10.8%; in test [6], -32%.
Regarding `CCOC(=N)Cc1ccccc1`, the growth inhibition in test [1] is 3.7%; in test [2], 21.1%; in test [3], 4.6%; in test [4], -10.8%; in test [5], 23.4%; in test [6], -27.9%.
Consider `Cc1ccc(N2C(=O)/C(=C/c3ccc(N(CCC#N)CCC#N)cc3)CC2(O)c2ccccc2)cc1` (stereo unspecified), for which the growth inhibition in test [1] was -12.1%; in test [2], -12.6%; in test [3] it was -38.3%; in test [4], -23.8%; in test [5], -13.1%; in test [6], -5.55%.
Turning to `NC(=O)N/N=C(/Cl)C(=O)NNC(N)=O`, the growth inhibition in test [1] is -4.4%; in test [2] it was 6.25%; in test [3] it was -10.5%; in test [4], -81.2%; in test [5], -0.95%; in test [6], -27.1%.
Regarding `Cn1c(=O)c2c(ncn2-c2ccc(N)cn2)n(C)c1=O`, the growth inhibition was -7.1% in test [1]; -4.55% in test [2]; -7.15% in test [3]; 9.45% in test [4]; 11.2% in test [5]; 4.1% in test [6].
Take `O=C1CC2CC1C1CC(Br)C(Br)C21` (stereo unspecified): the growth inhibition in test [1] was -2.9%; in test [2], -17.3%; in test [3] it was -8.8%; in test [4], -4.85%; in test [5], -15.7%; in test [6], -1.1%.
On to `CC(=O)c1ccccc1NC(=O)C(=O)C(C(=O)c1ccc2ccccc2c1)C1OC(=O)c2ccccc21` (stereo unspecified), for which the growth inhibition is -3.15% in test [1]; 3.45% in test [2]; 11.4% in test [3]; -44.2% in test [4]; 4.85% in test [5]; 8.25% in test [6].
Regarding `c1ccc(-c2nc3ccccc3o2)cc1`, the growth inhibition is 31.3% in test [1]; 21.4% in test [2]; 26.9% in test [3]; 4.25% in test [4]; 27.4% in test [5]; 37.4% in test [6].
On to `NC(=N\C1=NCCN1)/C(N)=N/C1=NCCN1`, for which the growth inhibition was -13.4% in test [1]; 5.35% in test [2]; -1.35% in test [3]; -29.5% in test [4]; -2.3% in test [5]; -13.2% in test [6].
On to `Cc1cccnc1Br`, for which the growth inhibition is -25.2% in test [1]; -9.85% in test [2]; -5.05% in test [3]; -29.6% in test [4]; -5.65% in test [5]; -26.1% in test [6].
As for `CCOC(OCC)C(O)c1ccccc1` (stereo unspecified), the growth inhibition is -17.2% in test [1]; -17% in test [2]; -11.9% in test [3]; -15% in test [4]; -12.6% in test [5]; -11% in test [6].
Turning to `CCOC(=O)C(=CC(CC)CC)C(=O)OCC`, the growth inhibition in test [1] is 8.7%; in test [2] it was -18.4%; in test [3], -10.2%; in test [4], -4.1%; in test [5] it was -16.2%; in test [6] it was -0.85%.
With `COC(=O)C1=C(\N2CCOCC2)CCCC/C=C\1C(=O)OC`, the growth inhibition in test [1] was -2.55%; in test [2], 1.15%; in test [3], -4.9%; in test [4], -10.3%; in test [5], 3.65%; in test [6], -4.5%.
Take `COC(=O)CCC(=O)c1cc(OC)c2cc3ccccc3cc2c1OC`: the growth inhibition in test [1] is 9.2%; in test [2], -10.4%; in test [3], -2.55%; in test [4] it was 5.75%; in test [5], -17.4%; in test [6] it was -15.6%.
Take `ON(CCc1ccncc1)Cc1ccccc1`: the growth inhibition is 1.6% in test [1]; -31.1% in test [2]; -20.1% in test [3]; 2.95% in test [4]; -56.3% in test [5]; 15.5% in test [6].
As to `CC1=NCC(=O)N1`, the growth inhibition in test [1] was -10.2%; in test [2], 1.5%; in test [3], -1.1%; in test [4], -11.8%; in test [5], -6.1%; in test [6], -4%.
Take `COC(=O)C(C)CC(C)C(=O)OC` (stereo unspecified): the growth inhibition in test [1] is 19.6%; in test [2], -15.8%; in test [3] it was 17.6%; in test [4], 12.7%; in test [5] it was -2.95%; in test [6], 16.4%.
`CC1=C(C(=O)OCCO[N+](=O)[O-])C(c2ccccc2C(F)(F)F)C(C(=O)OC(C)C)=C(C)N1` (stereo unspecified): the growth inhibition is 45.5% in test [1]; 17.4% in test [2]; 32.9% in test [3]; 53% in test [4]; 30% in test [5]; -27.1% in test [6].
For `ONc1ncnc2nc[nH]c12`, the growth inhibition in test [1] was -8.65%; in test [2], 5.4%; in test [3], 3.8%; in test [4], -1.65%; in test [5], -2.45%; in test [6], -11.3%.
As for `O=c1c2ccccc2nc(-c2ccccc2)n1/N=C/c1cccnc1`, the growth inhibition was 0.9% in test [1]; 49.5% in test [2]; 30.8% in test [3]; -10.8% in test [4]; 7.5% in test [5]; 41.2% in test [6].
Consider `COc1cc(NS(C)(=O)=O)ccc1Nc1c2ccccc2nc2c1[nH]c1ccc(NC3OC(CO)C(O)C(O)C3O)cc12` (stereo unspecified), for which the growth inhibition in test [1] is 53.8%; in test [2], -4.9%; in test [3], 3.35%; in test [4], 0.2%; in test [5], -26.3%; in test [6], -27.6%.
Regarding `O=[N+]([O-])c1ccc(Oc2ccc(S(=O)(=O)O)cc2)cc1`, the growth inhibition in test [1] was 13.8%; in test [2], 6.5%; in test [3], -4.35%; in test [4], 7.4%; in test [5] it was 6.6%; in test [6] it was 2.5%.
With `O=c1[nH]c2nc3ccccc3c(=O)n2/c1=C/c1ccco1`, the growth inhibition in test [1] was 30.2%; in test [2], 16.8%; in test [3], 5.5%; in test [4], 20.2%; in test [5], 23.1%; in test [6], 3.95%.
For the compound `CCOC(=O)C1SCSCC1=O` (stereo unspecified), the growth inhibition is -1.1% in test [1]; -1.7% in test [2]; -5.55% in test [3]; -30.2% in test [4]; -20.6% in test [5]; 6% in test [6].
Regarding `CCOC(=O)C[P+](c1ccc(OC)cc1)(c1ccc(OC)cc1)c1ccc(OC)cc1`, the growth inhibition in test [1] was 90.8% (active); in test [2] it was 95.8% (active); in test [3] it was 92.5% (active); in test [4], 92.9% (active); in test [5] it was 92.3% (active); in test [6], 91.5% (active).
Turning to `Cc1c2occc2cc2c1oc(=O)c1cnccc12`, the growth inhibition in test [1] is 0.95%; in test [2] it was -0.15%; in test [3] it was 1.85%; in test [4], 21.2%; in test [5], -4.95%; in test [6] it was 14.9%.
